Measured values taken from PubChem BioAssay (NCI).
About 83,000 compounds went through this panel and 20% of them were active in at least one assay; those are over-represented in the sample as a whole.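 Single-concentration screen, 48 h exposure, 96-well plates. Endpoint: percent growth. Below 10 = active.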 Unmarked numbers belong to inactive results. Activity calls are given as the source filed them.

Key:
Experiment in all cases: NCI-60 one-dose screen, 48 h (100 = growth as untreated, 0 = no growth, -100 = all killed)
Details in all cases: 10 µM unless noted
NCI-H23 lung = tested on: NCI-H23 lung
NCI-H226 lung = tested on: NCI-H226 lung
NCI-H322M lung = tested on: NCI-H322M lung
HOP-62 NSCLC = tested on: HOP-62 NSCLC
NCI-H460 lung = tested on: NCI-H460 lung
HOP-92 NSCLC = tested on: HOP-92 NSCLC
NCI-H522 lung = tested on: NCI-H522 lung
A549/ATCC NSCLC = tested on: A549/ATCC NSCLC
786-0 renal = tested on: 786-0 renal
COLO 205 colon = tested on: COLO 205 colon
DU-145 prostate = tested on: DU-145 prostate
K-562 leukemia = tested on: K-562 leukemia
MALME-3M melanoma = tested on: MALME-3M melanoma
MDA-MB-231 breast = tested on: MDA-MB-231 breast
RXF 393 renal = tested on: RXF 393 renal
SF-268 CNS = tested on: SF-268 CNS
SF-295 CNS = tested on: SF-295 CNS
SF-539 CNS = tested on: SF-539 CNS
UACC-257 melanoma = tested on: UACC-257 melanoma
M14 melanoma = tested on: M14 melanoma

SMILES | growth (NCI-H23 lung) | growth (NCI-H226 lung) | growth (NCI-H322M lung) [%] | growth (HOP-62 NSCLC) | growth (NCI-H460 lung) | growth (HOP-92 NSCLC) | growth (NCI-H522 lung) | growth (A549/ATCC NSCLC) | growth (786-0 renal) | growth (COLO 205 colon) | growth (DU-145 prostate) | growth (K-562 leukemia) [%] | growth (MALME-3M melanoma) | growth (MDA-MB-231 breast) | growth (RXF 393 renal) | growth (SF-268 CNS) [%] | growth (SF-295 CNS) [%] | growth (SF-539 CNS) [%] | growth (UACC-257 melanoma) [%] | growth (M14 melanoma)
COc1ccc(-c2cc(-c3nnc(SCC(=O)Nc4ccc(C(C)=O)cc4)o3)c3ccccc3n2)cc1 | 0.0219% (active) | 17.1% | 79.9 | -33.9% (active) | -54.4% (active) | -10.1% (active) | -28.7% (active) | 22.3% | -72.3% (active) | 21.7% | 6.34% (active) | 35.2 | -52.7% (active) | -23.9% (active) | -4.69% (active) | 33.8 | 42.5 | 12.3 | 68.3 | 5.23% (active)
Cn1c2c(c3ccc(-c4ccn[nH]4)cc3c1=O)C(=O)c1ccccc1-2 | 25.3% | 0.642% (active) | 87.3 | 17.2% | 1.75% (active) | 79.3% | 48.8% | 8.44% (active) | 12.3% | 53.8% | 15.9% | 17.7 | 55.8% | 86.9% | 91.5% | 40.8 | 20.5 | 37.3 | 103 | 48.6%
CN(C)CSc1nc2ccccc2s1 | 92.9% | 95.1% | 94.8 | 88% | 109% | 78.7% | 91.5% | 101% | 95.4% | 91.6% | 105% | 119 | 86.7% | 91.7% | 106% | 101 | 92.8 | 94.2 | 113 | 88.8%
Cc1nnc(/N=C2\NC(=O)/C(=C/c3ccsc3)S2)s1 | 89.8% | 96% | 92.2 | 80.8% | 67.5% | 96.6% | 78.1% | 100% | 94.6% | 92.2% | 98.7% | 97.4 | 80.8% | 108% | 99.8% | 85.1 | 85.9 | 99.7 | 108 | 92%
Cc1ccccc1NC(=O)c1sc2nc(C)c(C(C)O)cc2c1N (stereo not given) | 79% | 88.6% | 86 | 45.1% | 35.4% | 47.3% | 32.8% | 36.2% | 57% | 40.5% | 81.8% | 14.4 | 60.2% | 59.4% | 44.9% | 67.5 | 39.5 | 31.7 | 52.5 | 24.7%
CCCCc1ccc(N=Nc2ccc(OCC[N+](C)(C)C)cc2)cc1 | 49.2% | 51.9% | 73.8 | 20% | 32.7% | 25.8% | 34.4% | 33.2% | 71.4% | -5.3% (active) | 60.5% | 44.5 | 69.4% | 38.5% | 22.9% | 26.9 | 32.9 | 35.9 | 71.4 | 25.8%
C=C(C)[C@@H]1CC[C@]2(C(=O)O)CC[C@]3(C)[C@H](CC[C@@H]4[C@@]5(C)C[C@@H](CC#Cc6ccccc6)C(=O)C(C)(C)[C@@H]5CC[C@]43C)[C@@H]12 | 25.2% | 28.5% | 31.9 | 32.5% | 24.1% | 48.2% | 11.6% | 25.3% | 35.3% | 20.8% | 37.3% | 16.9 | 38.1% | 55.3% | 71.5% | 50 | 34.8 | 49.1 | 60.5 | 36.5%
